Assay [1] in a line: qHTS of pediatric cancer cell lines to identify multiple opportunities for drug repurposing: Primary screen for U-2 OS cells (AID 1347096). Further: nearly all actives have a fitted effect of over 50% in size. In short, it runs like this: (§1)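 Cells (500-1,000/well) rested 5 h, then received compounds for 48 h; metabolically active cells were measured by CellTiter-Glo luminescence. Final concentrations spanned up to 46 µM (MIPE, 11-point) or 0.59 nM-46 µM (NPC, 8-point) in primary screens, 11-point in follow-ups.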
On the technique in general: Quantitative high-throughput screening tests each substance at several concentrations.

Assay [2] in a line: qHTS of pediatric cancer cell lines to identify multiple opportunities for drug repurposing: Primary screen for Saos-2 cells (AID 1347097). Further: nearly all actives have a fitted effect of over 40% in size. Summed up:
(§2)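 Plated cells (500-1,000 per well, growth media) were allowed to settle for 5 hours, treated with compound dilutions for 48 hours, then lysed with CellTiter-Glo for 15 min at room temperature before luminescence reading.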

Assay [3] is described as follows: qHTS of pediatric cancer cell lines to identify multiple opportunities for drug repurposing: Primary screen for SK-N-SH cells (AID 1347098). Further: nearly all actives have a fitted effect of over 65% in size. Summed up: as §1
The nature of assay [4]: qHTS of pediatric cancer cell lines to identify multiple opportunities for drug repurposing: Primary screen for NB1643 cells (AID 1347099). Further: nearly all actives have a fitted effect of over 50% in size. Summed up:
as §2

Assay [5] is described as follows: qHTS of pediatric cancer cell lines to identify multiple opportunities for drug repurposing: Primary screen for LAN-5 cells (AID 1347100). In short, it runs like this: as §1
Assay [6] is described as follows: qHTS of pediatric cancer cell lines to identify multiple opportunities for drug repurposing: Primary screen for BT-12 cells (AID 1347101). Further: nearly all actives have a fitted effect of over 25% in size. Summed up:
as §1

A short description of assay [7]: qHTS of pediatric cancer cell lines to identify multiple opportunities for drug repurposing: Primary screen for Rh18 cells (AID 1347102). Further: nearly all actives have a fitted effect of over 65% in size. In short, it runs like this: as §1
Assay [8] is described as follows: qHTS of pediatric cancer cell lines to identify multiple opportunities for drug repurposing: Primary screen for OHS-50 cells (AID 1347103). Further: nearly all actives have a fitted effect of over 40% in size. In short, it runs like this: as §1
The nature of assay [9]: qHTS of pediatric cancer cell lines to identify multiple opportunities for drug repurposing: Primary screen for RD cells (AID 1347104). Further: nearly all actives have a fitted effect of over 55% in size. Summed up: as §2
A short description of assay [10]: qHTS of pediatric cancer cell lines to identify multiple opportunities for drug repurposing: Primary screen for MG 63 (6-TG R) cells (AID 1347105). Further: nearly all actives have a fitted effect of over 50% in size. In short, it runs like this: as §2

Results filed as inconclusive are left out. Active and inactive are the calls of the source. The call rests on the fitted dose curve; in most records, active means well fitted curve in the direction sought with a large enough effect; inconclusive means small, poorly fitted or top-dose-only effect, or another doubt; inactive means no such curve, though single readings can be large; an effect the other way counts as inactive or inconclusive.
Potency means the concentration at half of the fitted maximal effect.

In the case of `CC(=O)Nc1ccc(OC(=O)c2ccccc2OC(C)=O)cc1`, the Potency result in assay [1], in [2], in assay [3], in assay [4], in assay [5] and in [6] was “inactive” in each case. Besides, the Potency result in [7], in assay [8], in assay [9] and in assay [10] was “inactive” throughout.

Turning to `OC1C(O)C(O)C(O)C(O)C1O` (centres undefined), the Potency result in assay [1], in assay [2], in [3], in assay [4], in assay [5] and in assay [6] was “inactive” in each case. For the same compound, the Potency entry in [7], in assay [8], in assay [9] and in assay [10] was “inactive” in each case.

As to `FC1(F)C(F)(F)C(F)(F)C2(F)C(F)(F)C(F)(F)C(F)(F)C(F)(F)C2(F)C1(F)F` (centres undefined), the Potency result in [1], in [2], in assay [3], in assay [4], in [5] and in [6] was “inactive” each time. In addition, the Potency result in assay [7], in [8], in assay [9] and in [10] was “inactive” each time.

Turning to `CN(C)CCOC(=O)C(c1ccccc1)C1(O)CCCC1` (centres undefined), the Potency result in assay [1], in [2], in assay [3], in assay [4], in assay [5] and in assay [6] was “inactive” each time. Also, the Potency result in assay [7], in [8], in [9] and in assay [10] was “inactive” throughout.

For the compound `COc1ccccc1N1CCN(CCCCNC(=O)c2ccc(-c3ccc(C(C)=O)cc3)cc2)CC1`, the Potency entry in assay [1], in [2], in assay [3], in assay [4], in [5] and in assay [6] was “inactive” throughout. Moreover, the Potency entry in assay [7], in assay [8], in [9] and in [10] was “inactive” in each case.

With `FC(F)(F)C(F)(F)C(F)(F)C(F)(F)C(F)(F)C(F)(F)C(F)(F)C(F)(F)Br`, the Potency result in [1], in assay [2], in assay [3], in assay [4], in [5] and in assay [6] was “inactive” each time. Further, the Potency result in assay [7], in assay [8], in assay [9] and in assay [10] was “inactive” throughout.

As for `CCN(CC)CCOC(=O)C1(c2ccccc2)CCCC1`, the Potency result in assay [1], in assay [2], in assay [3], in [4], in assay [5] and in [6] was “inactive” each time. Also, the Potency result in assay [7], in [8], in assay [9] and in assay [10] was “inactive” each time.

With `C[N+]1(C)CCC(=C(c2ccccc2)c2ccccc2)CC1`, the Potency entry in [1], in assay [2], in assay [3], in [4], in assay [5] and in assay [6] was “inactive” each time. Also, the Potency entry in [7], in assay [8], in [9] and in assay [10] was “inactive” throughout.

For the compound `NC1CCN(c2nc3c(cc2F)c(=O)c(C(=O)O)cn3-c2ccc(F)cc2F)C1` (centres undefined), the Potency result in assay [1], in assay [2], in assay [3], in [4], in assay [5] and in assay [6] was “inactive” each time. The Potency entry in assay [7], in [8] and in assay [9] was “inactive” throughout.

Turning to `CCN(CC)CCNC(=O)c1cc(Br)c(N)cc1OC`, the Potency entry in assay [1], in assay [2], in assay [3], in assay [4], in assay [5] and in assay [6] was “inactive” each time. Moreover, the Potency entry in assay [7], in [8], in [9] and in assay [10] was “inactive” in each case.

Take `C[C@@]12C(=O)OC(=O)[C@]1(C)C1CCC2O1`: the Potency was 3.35 µM (active) in [1]; 1.5 µM (active) in [2]; 3.44 µM (active) in assay [3]; 1.19 µM (active) in [4]; 2.66 µM (active) in [5]; 6.92 µM (active) in assay [6]. Further, the Potency was 1.88 µM (active) in [7], 1.74 µM (active) in assay [8], 4.73 µM (active) in assay [9] and 1.68 µM (active) in [10].

For `CC(=O)Oc1ccc(C)cc1`, the Potency entry in assay [1], in [2], in [3], in assay [4], in assay [5] and in [6] was “inactive” in each case. Moreover, the Potency entry in assay [7], in assay [8], in assay [9] and in [10] was “inactive” throughout.

Regarding `O=C(O)CCNC(=O)c1ccccc1`, the Potency entry in [1], in assay [2], in assay [3], in assay [4], in assay [5] and in assay [6] was “inactive” throughout. In addition, the Potency entry in assay [7], in assay [8], in assay [9] and in assay [10] was “inactive” throughout.

Consider `CCOc1ccc(NC(C)=O)cc1`, for which the Potency entry in assay [1], in assay [2], in assay [3], in assay [4], in assay [5] and in assay [6] was “inactive” in each case. Moreover, the Potency entry in [7], in [8], in [9] and in assay [10] was “inactive” in each case.

Regarding `CCC(Cc1c(I)cc(I)c(N)c1I)C(=O)O` (centres undefined), the Potency entry in assay [1], in assay [2], in assay [3], in assay [4], in assay [5] and in assay [6] was “inactive” throughout. Moreover, the Potency entry in assay [7], in assay [8], in [9] and in assay [10] was “inactive” in each case.

For `Cc1ccc(-c2ncc(Cl)cc2-c2ccc(S(C)(=O)=O)cc2)cn1`, the Potency entry in assay [1], in [2], in [3], in assay [4], in assay [5] and in [6] was “inactive” each time. The Potency result in [7], in [8], in assay [9] and in [10] was “inactive” throughout.

As for `Cc1ccccc1OCC(O)CO` (centres undefined), the Potency result in assay [1], in [2], in [3], in [4], in assay [5] and in assay [6] was “inactive” in each case. The Potency result in [7], in assay [8], in assay [9] and in [10] was “inactive” in each case.

For the compound `CN(C)CCOC(c1ccc(Cl)cc1)c1ccccn1` (centres undefined), the Potency entry in [1], in assay [2], in assay [3], in [4], in assay [5] and in [6] was “inactive” in each case. For the same compound, the Potency result in assay [7], in assay [8], in assay [9] and in assay [10] was “inactive” each time.

On to `COc1ccc(CN(CCN(C)C)c2ncccn2)cc1`, for which the Potency result in assay [1], in assay [2], in assay [3], in [4], in assay [5] and in assay [6] was “inactive” throughout. In addition, the Potency result in [7], in assay [8], in [9] and in assay [10] was “inactive” in each case.

For the compound `CC(=O)Nc1ccc(CC(=O)O)cc1`, the Potency entry in assay [1], in assay [2], in assay [3], in assay [4], in [5] and in [6] was “inactive” each time. In addition, the Potency result in [7], in assay [8], in assay [9] and in assay [10] was “inactive” each time.

`CN1CCN(c2c(F)cc3c(=O)c(C(=O)O)cn4c3c2SCC4)CC1`: the Potency entry in [1], in [2], in assay [3], in assay [4], in [5] and in assay [6] was “inactive” in each case. For the same compound, the Potency result in assay [7], in assay [8], in assay [9] and in assay [10] was “inactive” throughout.

On to `Nc1nc(N)c(-c2ccccc2)s1`, for which the Potency result in [1], in assay [2], in assay [3], in assay [4], in assay [5] and in assay [6] was “inactive” in each case. The Potency result in [7], in assay [8], in [9] and in assay [10] was “inactive” each time.

Turning to `Nc1ccc(S(=O)(=O)Nc2cnc3ccccc3n2)cc1`, the Potency entry in [1], in assay [2], in assay [3], in assay [4], in assay [5] and in assay [6] was “inactive” throughout. The Potency result in assay [7], in assay [8], in assay [9] and in [10] was “inactive” throughout.

As to `COc1cc(C(=O)N2CCCCCCC2)cc(OC)c1OC`, the Potency result in assay [1], in assay [2], in assay [3], in [4], in assay [5] and in assay [6] was “inactive” throughout. In addition, the Potency result in [7], in assay [8], in [9] and in assay [10] was “inactive” throughout.

These data come from PubChem BioAssay (NCATS).
